The panel holds about 83,000 compounds, 20% with a hit somewhere; the sample as a whole holds those more often.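 The endpoint reported here, percent growth, reads 100 for growth as untreated, 0 for no net growth and -100 for all cells dead.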 Values without a mark were called inactive. Active and inactive are the calls of the source. How the source made its calls: active means growth percent below 10; inactive means the rest.
Key:
Assay in all cases: NCI-60 one-dose screen, 48 h (100 = growth as untreated, 0 = no growth, -100 = all killed)
Conditions in all cases: 10 µM unless noted
[1] = test system: SR leukemia
[2] = test system: RPMI-8226 leukemia
[3] = test system: OVCAR-8 ovarian
[4] = test system: OVCAR-5 ovarian
[5] = test system: OVCAR-4 ovarian
[6] = test system: SK-OV-3 ovarian
[7] = test system: IGROV1 ovarian
[8] = test system: OVCAR-3 ovarian
[9] = test system: HS 578T breast
[10] = test system: NCI/ADR-RES ovarian

Compound | growth [1] | growth [2] | growth [3] | growth [4] | growth [5] | growth [6] | growth [7] | growth [8] | growth [9] | growth [10]
COc1cc2cc(C(=O)N3C[C@@H](CCl)c4c3cc(OC(=O)N(C)CCSSCCN3CCOCC3)c3ccccc43)[nH]c2c(OC)c1OC | -23.5% (active) | -11.5% (active) | -41.4% (active) | -42.8% (active) | -36.7% (active) | -30% (active) | -27.6% (active) | -1.85% (active) | -15.2% (active) | -33.4% (active)
Cc1ccc(/C=C/C(=O)c2ccc(S(=O)(=O)NCCNc3nc(N(C)C)nc(N4CCOCC4)n3)cc2)cc1 | -36.4% (active) | -15.6% (active) | 88.8% | 97.6% | 91.6% | 90.5% | 102% | 109% | 97.9% | 86.2%
COc1ccccc1Nc1nnc(-c2c[nH]c3ccccc23)o1 | 1.74% (active) | -12.4% (active) | 11.8% | 32.1% | 64.3% | 15.4% | 16.8% | 12.9% | 9.82% (active) | -35.9% (active)
CCCCCCCCc1cccc(CC(=O)Nc2ccc(C)cc2C(=O)O)c1 | 31.1% [25 µM] | 25.4% [25 µM] | 45.6% [25 µM] | 75.6% [25 µM] | 86.1% [25 µM] | 89.2% [25 µM] | 42.5% [25 µM] | 69.4% [25 µM] | 89.8% [25 µM] | 49.6% [25 µM]
CCCCNc1ccc2c3c(cccc13)C(=O)N(c1cccc(-c3nn(-c4ccccc4)cc3-c3nc4ccccc4s3)c1)C2=O | 95.5% | 95.3% | 107% | 104% | 101% | 126% | 98.4% | 111% | 110% | 98%
CN(C)c1nc(NCCNS(=O)(=O)c2ccc(C(=O)/C=C/c3ccc(F)cc3)cc2)nc(N2CCOCC2)n1 | -25.7% (active) | -28.4% (active) | 42.3% | 96% | 64.5% | 82.5% | -44.9% (active) | 64.1% | 73.5% | 49.3%
CS(=O)(=O)Nc1cncc(-c2ccc3ncnc(NCc4ccccc4)c3c2)c1 | 6.25% (active) | 52% | 49.2% | 42.6% | 44.8% | 67.6% | 4.57% (active) | 33.6% | -5.05% (active) | 89%
COc1ccc(Nc2nnc(-c3c[nH]c4ccccc34)o2)cc1 | 70.5% | 32.5% | 86.2% | 103% | 85.3% | 74.2% | 60.9% | 94.4% | 81.2% | 73.8%
O=C(N/N=C/c1ccc(Cl)cc1)c1ccc(OCc2nc3ccc(Cl)cc3[nH]2)cc1 | 3.65% (active) | 40.3% | -12.1% (active) | 35.4% | -8.33% (active) | 14.5% | 15.4% | -20.3% (active) | 25.2% | 45.4%
CCCCNC(=S)Nc1ccc(OCc2nc3ccc(Cl)cc3[nH]2)cc1 | 2.29% (active) | -0.388% (active) | 38.7% | 28.2% | 21.5% | 75.4% | 12.9% | 13.6% | 28.5% | 21.6%
O=C(c1ccc(Cl)cc1)C1[C@H](c2ccccc2Cl)[C@@H](c2ccccc2)NC12C(=O)Nc1ccc(Cl)cc12 (stereo not given in full) | -52.8% (active) | 2.23% (active) | -76.4% (active) | -53.8% (active) | -14.4% (active) | 1.4% (active) | -42.5% (active) | -28.9% (active) | -40.4% (active) | -82.7% (active)
CC[C@@]12CC(C(=O)OC)=C3Nc4cc5c(cc4[C@@]34CCN(C[C@H]3O[C@H]31)[C@@H]24)[C@@H]1[C@H](O5)[C@@H](O)[C@@]2(CC)CC(C(=O)OC)=C3Nc4cc(O)ccc4[C@@]34CCN1[C@@H]24 | -29.6% (active) | -9.59% (active) | 2.33% (active) | -74.7% (active) | -39% (active) | -32.4% (active) | -65.8% (active) | -15.7% (active) | 6.27% (active) | 6.74% (active)
S=C(NCCc1ccccc1)Nc1ccc(OCc2nc3ccc(Cl)cc3[nH]2)cc1 | -7.42% (active) | 7.74% (active) | 39.7% | 30.5% | 32.1% | 77.2% | 31.4% | 34.9% | 38.4% | 11.7%
CCC(=O)c1cc(C(=O)OC)c2ccc3c4ccccc4ccc3n12 | 68.3% | 84.9% | 71.5% | 73.8% | 1.22% (active) | 122% | 70.2% | 67.5% | 63.3% | 76.6%
O=C(N/N=C/c1c[nH]c2ccccc12)Nc1ccc(F)c(Cl)c1 | 19.3% | 27.5% | 50.2% | 60.1% | 52.8% | 38.6% | 42.7% | 18.9% | 58.8% | 9.47% (active)
COc1ccc2c(c1)C(Sc1ccc(Br)cc1)c1c(nc(N)c(C#N)c1N)O2 (stereo not given) | 46.5% | 87.1% | 87% | 113% | 92.4% | 98.1% | 59.1% | 114% | 88.8% | 86.5%
CN1CCc2c(sc3ncnc(N/N=C/c4cccc(Cl)c4Cl)c23)C1 | 8.87% (active) | -16% (active) | -38.6% (active) | 88% | -24.8% (active) | 90.6% | 10.6% | 25.1% | 38.2% | 49.4%
C/C(=N\Nc1ccc(C(=O)O)cc1)c1cnn(-c2cc(=O)[nH]c3ccc(C)cc23)c1C | 88.6% | 85.1% | 104% | 99.2% | 94.6% | 94.3% | 112% | 98.9% | 92.5% | 101%
Cc1ccc(C2CC(c3ccc(NC(=O)Nc4ccccc4)cc3)=NN2c2ccc(S(N)(=O)=O)cc2)cc1 (stereo not given) | -12.7% (active) | -11.5% (active) | -46.2% (active) | -95.4% (active) | -87.6% (active) | -77.6% (active) | -93.5% (active) | -75.8% (active) | -28.7% (active) | -66.9% (active)
COc1ccc(N=Nc2c(N)nn3c(N)c(C#N)c(-c4ccc(F)cc4)nc23)cc1 | 78.4% | 50.3% | 29.6% | 95.9% | 50.9% | 43.1% | 76.9% | 103% | 20.6% | 25.1%
Fc1cccc(CNc2nc(SCCN3CCOCC3)nc3c2cnn3CC(Cl)c2ccc(Br)cc2)c1 (stereo not given) | -18.1% (active) | 2.98% (active) | 32.6% | 59.9% | 27.3% | 51.3% | 52.2% | 49.7% | 19.2% | 23%
Cn1cc(-c2cc(N)n3nc(-c4c[nH]c5ccc(Cl)cc45)cc3n2)c2cccnc21 | -26.2% (active) | -17.8% (active) | -76.2% (active) | -82.5% (active) | -42% (active) | -73.5% (active) | -77.7% (active) | -71.3% (active) | -26.2% (active) | -73.8% (active)
COc1nc(N)ncc1-c1ccc2ncnc(N3CCc4cc(F)c(Cl)cc43)c2c1 | -11.2% (active) | 14% | -24.1% (active) | -2.67% (active) | -84.5% (active) | -36.6% (active) | -45.3% (active) | -24.7% (active) | 7.35% (active) | 18.9%
OC1CCC(Cn2c(C(F)(F)F)cc3c(Cl)ncnc32)CC1 (stereo not given) | -58.9% (active) | 84.9% | -4.04% (active) | 94.6% | -19.9% (active) | 57.7% | -85.7% (active) | -25.1% (active) | -35.7% (active) | 51.8%
CC(C)(C)C(=O)C1CC(C#N)=C2C=Cc3c(ccc4ccccc34)N21 (stereo not given) | 94.3% | 75% | 71.2% | 121% | 79.3% | 75% | 92.9% | 96.3% | 30.6% | 81.9%
Cn1cc(-c2cc(N)n3nc(-c4c[nH]c5ccc(F)cc45)cc3n2)c2cccnc21 | -11.7% (active) | -30.3% (active) | -59.6% (active) | -81.1% (active) | -30% (active) | -56% (active) | -71.4% (active) | -76.1% (active) | -14.6% (active) | -44.7% (active)

— PubChem BioAssay (NCI)
